Screen size: about 69,000 compounds; about 10 (0.01%) showed an effect of 50% or more. The entries come from a sample that favours strong results as a whole.
Target: ClpP1P2 (Mycobacterium tuberculosis (strain ATCC 25618 / H37Rv)) (UniProt P9WPC5+P9WPC3)
Experiment: in vitro assay to detect presence of AMC directly proportional to the activity of ClpP1P2. GHDDI collaboration.
Assay type: functional
Design: scale not given: direction of the effect not stated beside the values
Details: 50 µM

In order of rising Percent Effect:
1. Cc1cc(CN2CCCC2)cc(Oc2ccc3c(c2)CC(CN)O3)c1 (stereo unspecified)  -31.6%
2. COc1ccc(CN2CCCC2)cc1Oc1ccc2c(c1)CC(CN)O2 (stereo unspecified)  -30%
3. CC(C)NC(=O)[C@H]1C[C@@H]2[C@@H](C1)OCCN2Cc1nccs1  -14.4%
4. O=C(CCC(F)(F)F)N1CCN(Cc2ccncc2)[C@@H]2CS(=O)(=O)C[C@@H]21  -11.9%
5. CCN1CC[C@@]2(C(=O)N3CCOCC3)CCN(C(=O)CC(C)C)CC[C@@H]12  -11.5%
6. O=C(C[C@H]1[C@H]2CN(Cc3ccc(F)cc3)C[C@@H]12)N1CCCC1  -10.3%
7. CN(C)S(=O)(=O)N1CCO[C@H]2[C@H](Oc3cccnc3)CC[C@@H]21  -10.1%
8. CC(CN1CC[C@@H]2CCCC[C@@H]2C1)n1cnc2ccccc21 (stereo partly specified)  -9.76%
9. O=C(c1ncccn1)N1C[C@@H]2CC[C@H](Oc3cccc(F)c3)[C@@H]2C1  -9.72%
10. CC(=O)N1CC[C@H]2CC(=O)N(C3CCCCC3)CC[C@H]2C1  -8.93%
11. Cc1ccc(CN2CCO[C@@H]3C[C@@H](C(=O)NC(C)C)C[C@H]32)o1  -8.36%
12. C[C@H]1C[C@H]2CN(C(=O)CCc3ccccc3)CC[C@H]2O1  -7.99%
13. COc1ccc(N2CCN(C(=O)[C@H]3[C@@H]4CNC[C@@H]43)CC2(C)C)cc1  -7.82%
14. CC(=O)N1[C@H](Cn2cncn2)C[C@@H]2CN(Cc3ccccn3)CC[C@@H]21  -7.75%
15. CCN(CC)Cc1cc(C(=O)N2CC[C@@]3(O)CCCC[C@H]3C2)c(C)o1  -7.09%
16. N#Cc1cccc(CN2CC[C@@H]3[C@@H]2CC(=O)N3CCN2CCCC2)c1  -6.88%
17. CN(C)S(=O)(=O)N1C[C@@H]2CC[C@H](C1)N(Cc1ccc3c(c1)OCCO3)C2  -5.61%
18. O=C(CCN1C[C@H]2CC[C@@H]1CN(c1ncccn1)C2)NCc1ccco1  -5.46%
19. CC1=N[C@@]2(CC[C@@H]3CN(CC4CC4)C[C@@H]32)C(=O)N1CC1CC1  -5.13%
20. O=C(N1CCCC1)N1C[C@H]2CC[C@@H]1CN(Cc1ccncc1)C2  -3.97%
21. Cc1cccc(CN2CC[C@H]3C[C@H](C)O[C@@H]3C2)n1  -3.13%
22. O=C1C[C@@H]2[C@H](CCN2Cc2ccco2)N1c1ccsc1  -3.07%
23. COc1ccc(-c2ncccc2C(=O)N2C[C@H]3CC[C@@H]2C3)cn1  -2.59%
24. CN(C)C(=O)N1CC[C@H]2[C@H]1CCN2c1nncs1  -2.44%
25. CN(C)C[C@H]1OC[C@@H]2CCN(S(=O)(=O)c3cccs3)C[C@@H]21  -1.92%
26. CCN1C[C@H]2CCN(C(=O)c3cc[nH]n3)CC[C@H]2S1(=O)=O  -1.84%
27. O=C(Nc1ccccc1)[C@H]1CN2CC[C@H]1C[C@@H]2Cn1cc(CCO)nn1  -1.69%
28. CN(C)c1nccc(N2CCO[C@H]3CN(Cc4ccsc4)C[C@H]32)n1  -1.49%
29. Cc1ccoc1C(=O)N1C[C@@H](OCC2CCOCC2)[C@H]2OCCC[C@H]21  -0.469%
30. CC(C)N1C[C@@H]2CN(C(=O)NCc3ccccc3)CCC[C@]2(C(=O)O)C1  -0.327%
31. Cc1noc([C@@H]2C[C@H]3CN(Cc4ccc5c(c4)OCO5)C[C@H]3O2)n1  2.95%
32. NC(=O)c1cc2c(nc1N1C[C@H]3OC(=O)N(C4CCCC4)[C@H]3C1)CCC2  3.22%
33. CN(C[C@H]1CN2CC[C@H]1C[C@@H]2CNC(=O)c1ccco1)c1ccccc1  3.33%
34. Cc1noc(C)c1CN1C[C@H]2CNC[C@H]2C1  3.63%
35. Cc1nc2cc(C3CCN(Cc4cccc(F)c4F)C3)nn2c(O)c1C (stereo unspecified)  4.6%
36. Cc1cnc(N2C[C@H]3CCCC(N(C)Cc4ccccn4)[C@H]3C2)nc1 (stereo partly specified)  6.27%
37. Cc1nc(NCC2CC2)nc2c1COCC21CCN(C(=O)NC(C)C)C1 (stereo unspecified)  6.34%
38. CCCc1nc(N2CCCN3CCC[C@H]3C2)c2cnn(C)c2n1  7.09%
39. CCc1cnc(N2C[C@H]3C[C@H](C(=O)N4CCOCC4)[C@@H](C2)O3)nc1  7.75%
40. O=C(c1ccoc1)N1CC[C@@H]2O[C@@H](COCCN3CCCC3)CC[C@@H]21  8.08%
41. Cc1ncsc1CN1CC[C@H]2OCC[C@@]2(C(=O)NCC2CC2)C1  8.1%
42. COc1ccc(CN2C[C@@H](N(C)Cc3ccco3)[C@H]3OCCC[C@H]32)cc1  8.12%
43. COC[C@]12COC[C@H]1CN(Cc1ccc3ccccc3n1)C2  8.31%
44. Cc1cnc(N2C[C@@H]3[C@@H](C(=O)NC(C)C)CCS(=O)(=O)[C@@H]3C2)nc1  8.69%
45. Cc1nn(C)c(C)c1S(=O)(=O)N1CC[C@H]2O[C@@H](C)C[C@H]2C1  9.45%
46. CC(C)N1CC[C@H]2[C@H](C[C@@H](Cn3cncn3)N2c2nccs2)C1  9.71%
47. c1cnc(NC[C@@H]2CCC[C@@H]3CN(Cc4cccnc4)C[C@@H]32)nc1  9.72%
48. COCCC(=O)N1CCC2(COCc3c(C)nc(NCC4CC4)nc32)C1 (stereo unspecified)  11.8%
49. CN(C)CCN1C[C@@H]2OCCN(Cc3cnn(C)c3)[C@@H]2C1  12%
50. N#Cc1ccccc1C(=O)N1C[C@H]2CC[C@@H]1CN(c1ncccn1)C2  12.4%
51. Cc1noc([C@]23COC[C@H]2CN(Cc2cc(C)on2)C3)n1  14.7%
52. Cc1noc([C@H]2CC[C@@H]3[C@@H](CCN3S(=O)(=O)C3CC3)O2)n1  16.5%
53. O=C(NCCc1cccs1)[C@]12COC[C@H]1CN(Cc1ccccn1)C2  21.1%
54. COCC(=O)N1CCN(S(=O)(=O)c2cccs2)[C@H]2CS(=O)(=O)C[C@H]21  21.1%
55. NCC1Cc2cc(Oc3cc(F)c(CN4CCCC4)c(F)c3)ccc2O1 (stereo unspecified)  72.6%
56. Cc1nc(NCC2CC2)nc2c1COCC21CCN(C(=O)C(C)(C)C)C1 (stereo unspecified)  97.5%

— ChEMBL document CHEMBL3988442, “University of Dundee, Small-Polar-MMV Screening Library” (2021)
